Data on 86 compounds can be found in PubChem BioAssay AID504850 (National Center for Advancing Translational Sciences (NCATS), 2011).

The campaign covered roughly 2,300 compounds. About 1,200 (52%) were called active. Inconclusive results (about 34%) are left out. So high a share suggests a set chosen from earlier hits. The list shows a part of the results. Unmarked numbers belong to inactive results. Calls come from the whole dose curve; as a rule, active = well fitted inhibition curve with a large enough effect; inconclusive = small, poorly fitted or top-dose-only effect, or effect the other way; inactive = no such curve, though single readings can be large or run the other way.
% is set by controls: 0 for no effect and ±100 for the full control effect; potency is the fitted concentration of half-maximal effect.

The experiment in a line: Confirmation screen for delayed death inhibitors of the malarial parasite plastid, 48 hour incubation. Note: nearly all actives have a fitted effect of over 65% in size. Conditions: P. falciparum-infected erythrocytes, luciferase growth; series mostly up to 28.7 µM; activity change, negative = inhibition: at the top concentration. The procedure, abridged: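 Single-generation (48 h, 37 C) exposure of integrated firefly luciferase-reporter P. falciparum in red cells, 0.1% parasitemia at 2% hematocrit, Albumax-supplemented RPMI. Falling luciferase signal marks parasite growth inhibition.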
Regarding `CC1CCCC(NC(=O)c2cc(-c3ccncc3)nc3ccccc23)C1C` (stereo unspecified), the Potency is 11.2 µM (active).

For the compound `CCC/C(=N\NC(=O)c1ccco1)c1ccc(Cl)s1`, the Potency was 11.2 µM (active).

Turning to `COCCNC(=O)/C(C#N)=C/C=C/c1ccccc1[N+](=O)[O-]`, the Potency is 11.2 µM (active).

Turning to `Cc1cccc(C)c1NC(=O)CCCn1nc(C)c2c(C)n(-c3ccccc3)nc2c1=O`, the Potency was 12.6 µM (active).

In the case of `Cc1c(Cc2ccccc2)c(=O)oc2cc(OC(C)C(=O)NCC3CCC(C(=O)O)CC3)c(Cl)cc12` (stereo unspecified), the Potency was 12.6 µM (active).

With `Cc1cccc(-c2c(NC(=O)c3ccco3)oc3ccc(Cl)cc3c2=O)c1`, the “activity change, negative = inhibition” value is -26.2%.

With `COc1ccc(CCNc2cc(C)nc3c(-c4ccc(Cl)cc4)c(C)nn23)cc1OC`, the Potency was 12.6 µM (active).

Take `Cc1ccnc(NCc2cccc3ccccc23)c1`: the Potency is 12.6 µM (active).

Take `COc1cccc(NC(=O)CSc2ccc3nnc(CCNC(=O)c4ccccc4)n3n2)c1`: the Potency is 15.8 µM (active).

Regarding `CCOC(=O)c1cc(-c2ccccc2)sc1NC(=O)C(C)OC(=O)c1cccnc1Cl` (stereo unspecified), the Potency is 11.2 µM (active).

As to `Cc1cc(NC(=O)CSc2sc3c(O)cc(=O)[nH]c3c2C#N)ccc1Br`, the Potency is 14.1 µM (active).

Consider `Cc1ccc(OCCSCc2nnc(NC(=O)Nc3cccc(Cl)c3)s2)cc1`, for which the Potency was 2.82 µM (active).

As for `CS(=O)(=O)c1ccc(-c2nnc(NC(=O)c3ccc(S(=O)(=O)N4CCCC4)cc3)o2)cc1`, the Potency was 14.1 µM (active).

Consider `O=C(NC1CCCC1)c1ccc([N+](=O)[O-])s1`, for which the Potency was 14.1 µM (active).

Take `Clc1ccc2nnnc(-c3ccccc3)c2c1`: the Potency was 3.98 µM (active).

Take `Cc1nn(Cc2ccccc2Cl)c(C)c1C(=O)Nc1nnc(C2CC2)s1`: the Potency was 11.2 µM (active).

In the case of `N#CCCn1nc(-c2ccc(Cl)cc2)cc1Nc1ccccc1NC(=O)C(F)(F)F`, the “activity change, negative = inhibition” value is -22.3%.

In the case of `O=S1(=O)Nc2c(ccc3cccnc23)-c2ccccc21`, the Potency was 1.78 µM (active).

For `Cn1c(CCN2CCCC2)nc2cc(NS(=O)(=O)c3ccc(Cl)cc3)ccc21`, the Potency was 11.2 µM (active).

Take `CCOCCCNC(=S)N1CCN(c2nc(-c3ccccc3)cs2)CC1`: the Potency was 11.2 µM (active).

For the compound `N#Cc1cc(C(=O)c2cc(Cl)ccc2O)cn(-c2ccccc2)c1=O`, the Potency was 14.1 µM (active).

Consider `CC(C)N1CCc2c(sc(NC(=S)NC(=O)c3ccccc3)c2C#N)C1`, for which the Potency was 10 µM (active).

As for `CC(C)C[C@H](NC(=O)c1[nH]cnc1C(=O)Nc1ccc(CNC(=O)OC(C)(C)C)cc1)C(=O)OC(C)(C)C`, the Potency was 6.31 µM (active).

Take `CCOc1ccc(-c2cc(C(=O)O)c3ccccc3n2)c(OCC)c1`: the “activity change, negative = inhibition” value was -18.3%.

With `Cc1ccc(C(=O)NCCc2nnc3ccc(SCC(=O)NCc4ccc(F)cc4)nn23)cc1`, the Potency is 10 µM (active).

As for `CCn1nc(C)c(NC(=O)CC23CC4CC(CC(C4)C2)C3)c1C`, the “activity change, negative = inhibition” value was -8.09%.

Consider `COc1ccc2c(C)c(CCC(=O)NC3CC3)c(=O)oc2c1C`, for which the Potency was 3.98 µM (active).

For `Oc1cccc2ccc(/C=C/c3ccccc3Br)nc12`, the Potency was 2.82 µM (active).

Turning to `O=C(Nc1ccc(N2CCN(C(=O)c3ccccc3)CC2)cc1)c1ccc([N+](=O)[O-])o1`, the Potency is 5.01 µM (active).

As for `O=C(c1ccc(CS(=O)c2ccccc2Cl)o1)N1CCN(c2ccccn2)CC1` (stereo unspecified), the Potency is 11.2 µM (active).

For the compound `Brc1ccccc1-c1nnc(COc2ncnc3c2cnn3-c2ccccc2)o1`, the “activity change, negative = inhibition” value is -15.7%.

For `Cc1ccccc1C(=O)Nc1ccc2c(c1)CCCN2C(=O)c1cccs1`, the Potency was 12.6 µM (active).

For `O=[N+]([O-])/C=C\c1ccc(N2CCCC2)c(F)c1`, the “activity change, negative = inhibition” value is -22.9%.

`O=C(/C=C/c1ccccc1Cl)c1ccccc(=O)c1O`: the Potency was 10 µM (active).

Take `COc1ccc(S(=O)(=O)N2CCC(C(=O)Nc3ccccc3N3CCCCC3)CC2)cc1OC`: the Potency was 11.2 µM (active).

Regarding `Cc1cc(C)n2nc(C(=O)N/N=C/c3c4ccccc4cc4ccccc34)nc2n1`, the Potency was 8.91 µM (active).

Regarding `O=C(NC12CC3CC(CC(C3)C1)C2)c1ccc([N+](=O)[O-])o1`, the Potency was 6.31 µM (active).

In the case of `CN(C)S(=O)(=O)N1CCN(c2ccnc3cc(Cl)ccc23)CC1`, the Potency was 12.6 µM (active).

Turning to `Cc1nn(-c2ccccc2)c(N2CCCC2)c1/C=N/NC(=O)c1ccccc1O`, the Potency is 5.01 µM (active).

For `CCOC(=O)c1c(NC(=O)CSc2c[nH]c3ccccc23)sc2c1CCCC2`, the Potency is 14.1 µM (active).

Regarding `Fc1ccc(Nc2nc(N3CCOCC3)nc(N3CCOCC3)n2)cc1`, the Potency was 14.1 µM (active).

With `CC(=O)N1CCc2cc(S(=O)(=O)N3CC(C)CC(C)C3)ccc21` (stereo unspecified), the Potency was 11.2 µM (active).

Turning to `O=C(c1ccccc1Br)N1CCN(c2ccccn2)CC1`, the “activity change, negative = inhibition” value is 5.69%.

As to `S=c1[nH]nc(COc2ccccc2)n1/N=C/C(Cl)=C/c1ccccc1`, the Potency was 14.1 µM (active).

`Cc1sc2nc(C3CC3)nc(SCC(=O)N3c4ccccc4CC3C)c2c1C` (stereo unspecified): the Potency is 14.1 µM (active).

With `COCCN1CCCC(CNCc2cn(C)nc2-c2ccc(Oc3ccccc3)cc2)C1` (stereo unspecified), the Potency is 7.94 µM (active).

`COc1cccc(NC(=O)c2nc(S(C)(=O)=O)ncc2Cl)c1`: the “activity change, negative = inhibition” value is -26.2%.

Take `O=[N+]([O-])c1c(Nc2ccccc2O)cc(Cl)c2nonc12`: the Potency was 5.62 µM (active).

On to `CC(C)/C=C/CN1CCN(CCCc2ccccc2)C(CCO)C1` (stereo unspecified), for which the Potency is 12.6 µM (active).

With `COc1cc2c(cc1NC(=O)c1ccc(C(C)(C)C)cc1)CCCC2`, the Potency was 11.2 µM (active).

Consider `COc1cccc(-c2ccc3ncnc(NCc4cccs4)c3c2)c1`, for which the Potency is 11.2 µM (active).

As to `CCCCCNc1nc2sc3c(c2c(=O)n1-c1cccc(Cl)c1)CCN(C)C3`, the Potency is 7.08 µM (active).

`COc1cc2cc(CN(CCc3ccccc3C)C(=S)NCCCN3CCOCC3)c(=O)[nH]c2cc1OC`: the Potency was 7.94 µM (active).

As for `COc1cc(NC(=O)C2CCN(S(=O)(=O)c3ccc(N4CCCC4=O)cc3)CC2)cc(OC)c1`, the Potency was 14.1 µM (active).

For the compound `Cc1cc(C)cc(-n2c(N)c(C(=O)Nc3c(C)n(C)n(-c4ccccc4)c3=O)c3nc4ccccc4nc32)c1`, the Potency is 4.47 µM (active).

Consider `COc1cc(/C=C/C(=O)c2ccc(Cl)s2)cc(OC)c1O`, for which the Potency was 14.1 µM (active).

`N#CC(C#N)=C1C=CC=CN1/C(=C\c1ccco1)C(=O)c1ccc(Br)cc1`: the Potency is 15.8 µM (active).

For `COc1ccc(Nc2cccc(Cl)c2)c(C(=O)O)c1`, the “activity change, negative = inhibition” value was -15.3%.

As to `O=C(/C=C/c1ccccc1O)c1ccco1`, the “activity change, negative = inhibition” value was -8.48%.

Take `Cc1ccccc1-c1nnc(NC(=O)c2ccc(N3C(=O)CCC3=O)cc2)s1`: the Potency is 14.1 µM (active).

As to `CCCSc1ccc(-c2nn(-c3ccccc3)cc2/C=C(/C#N)C(=O)NCCCOC)cc1`, the Potency was 5.62 µM (active).

On to `COC(=O)c1ccc(COc2ccccc2/C=N/O)o1`, for which the “activity change, negative = inhibition” value was -21.8%.

In the case of `CCOc1ccccc1CNC(=O)CN1C(=O)CSc2ccc(S(=O)(=O)N3CCOCC3)cc21`, the Potency was 10 µM (active).

On to `CC1(CCc2ccc3c(c2)OCO3)NCCc2c1[nH]c1ccccc21` (stereo unspecified), for which the Potency was 8.91 µM (active).

For the compound `COc1ccc(NC2=C(NC(C)=O)C(=O)c3ccccc3C2=O)cc1`, the Potency is 7.08 µM (active).

As to `CN(c1ccccc1)S(=O)(=O)c1ccc(NC(=O)c2nc(S(C)(=O)=O)ncc2Cl)cc1`, the “activity change, negative = inhibition” value was -6.44%.

On to `O=C1c2cc(F)ccc2-n2c1nc1ccccc1c2=O`, for which the Potency is 0.178 µM (active).

As for `O=[N+]([O-])c1cccc(/C=C/c2nc[nH]c2[N+](=O)[O-])c1`, the Potency was 7.94 µM (active).

For `COc1ccccc1N1CCN(S(=O)(=O)c2ccc(-n3cnnn3)cc2)CC1`, the “activity change, negative = inhibition” value was -28%.

As to `CCC1S/C(=N/N=C/c2ccco2)N(Cc2ccccc2)C1=O` (stereo unspecified), the Potency is 14.1 µM (active).

As for `O=C(COc1cc2oc(=O)c3c(c2cc1Cl)CCC3)NCC(O)c1ccccc1` (stereo unspecified), the Potency is 11.2 µM (active).

Consider `CCN1CCN(c2ncnc3c2c(-c2ccccc2)cn3-c2ccc(F)cc2)CC1`, for which the Potency is 12.6 µM (active).

As for `CCc1ccc(N/C(SCc2cccc(F)c2)=C(/C#N)C(=O)NCc2ccco2)cc1`, the Potency was 10 µM (active).

On to `CC(C)N1CCC2(CC1)N=C(c1ccc3c(c1)OCO3)CC(c1cc(Cl)ccc1O)N2` (stereo unspecified), for which the Potency is 2.82 µM (active).

With `CC1CCN(CCNC(=O)C2CCN(S(=O)(=O)c3cccc4nsnc34)CC2)CC1`, the Potency was 14.1 µM (active).

Regarding `CCCc1c(NC(=O)Nc2ccc(F)cc2)cnn1-c1ccc(Cl)cc1`, the Potency is 12.6 µM (active).

In the case of `CC(C)n1nc(C(=O)Nc2cccc(S(=O)(=O)NCc3ccco3)c2)c2ccccc2c1=O`, the Potency is 11.2 µM (active).

Regarding `COc1ccccc1-n1c(=S)[nH]c2c(sc(=S)n2-c2ccc(C)cc2C)c1=O`, the Potency is 3.16 µM (active).

As for `C#CCOCCOCCOCCNc1nc(N2CCN(C(=O)Cn3cc(CC(C)O)nn3)CC2)nc(N2CCN(C(=O)[C@H](C)n3cc(CCCN=C(N)N)nn3)CC2)n1` (stereo partly specified), the “activity change, negative = inhibition” value is -25.6%.

For the compound `Cc1ccccc1OCC(=O)NCCC1=CCCCC1`, the “activity change, negative = inhibition” value was -31.7%.

As for `COc1ccc(-c2cc(-c3ccccc3)nc(SCC(=O)Nc3nccs3)c2C#N)cc1`, the Potency was 2.24 µM (active).

Take `CC(=O)N(C)C1=C(N2CCOCC2)C(=O)c2ccccc2C1=O`: the Potency is 0.631 µM (active).

With `CCOc1ccccc1CNC(=O)c1cc2oc3ccccc3c2n1CC`, the Potency is 14.1 µM (active).

For `Cc1ccc(S(=O)(=O)N2CCC(C(=O)Nc3ccc(S(=O)(=O)N4CCCC4)cc3)CC2)cc1C`, the Potency is 14.1 µM (active).

`CCc1c(C(=O)NC2CCCc3ccccc32)[nH]c(C)c1C(C)=O` (stereo unspecified): the “activity change, negative = inhibition” value is -5.63%.

For the compound `COc1ccc2[nH]cc(C(=O)CCl)c2c1`, the Potency is 12.6 µM (active).
